This is a sample that favours compounds with a hit; in the whole collection about 2.5% have one here.
LMP1 NFkB inh – inhibitors of Epstein-Barr LMP1-induced NF-kappaB reporter; LMP1-induced NF-kappaB luciferase reporter cells, luminescence; inhibition, % at 12.5 µM; hit rate 0.69% among 350,000; AID 504558; in the data active = inhibition above about 41%; inconclusive = no clear call, values can overlap the other calls;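 note: 0% = neutral control wells and 100% = reference inhibitor control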
LGR2 antag – inhibitors of bursicon-induced Drosophila LGR2 receptor cAMP signaling. HEK293 LGR2, CRE-luciferase, bursicon-stimulated, 4 h. inhibition, % at 9.99 µM. hit rate 0.35% among 380,000. AID 720647;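 active = drop in luminescence signal, shown as inhibition above about 50% in the replicate tests, limit read from the data, passing the limit was not always enough; inconclusive = probably only some replicates passing the limit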;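 note: agonist challenge used bursicon conditioned medium at about half maximal strength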
TWEAK-Fn14 inh – TWEAK-Fn14 signaling inhibition. inhibition, % at 10 µM. hit rate 2% among 360,000. TWEAK-stimulated Fn14 reporter cells, luciferase luminescence, 8 h; in the data active = inhibition above about 50%
EWS-Fli block – EWS/Fli transcriptional activity inhibition; hit rate 0.67% among 350,000; inhibition, % at 12.6 µM; A673 NR0B1-luciferase reporter, viability-normalised; AID 651661;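 active = mean inhibition of at least 50% after viability correction, with every replicate also passing that limit; inconclusive = mean reaches 50% but only one of two replicates passes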;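 note: firefly luciferase signal divided by Alamar Blue viability fluorescence both relative to DMSO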
TROY signal inh – TROY signaling inhibition; Q293 LMP1-TROYcd NF-kB luciferase reporter, 4 h; inhibition, % at 10 µM; hit rate 0.98% among 360,000; AID 1347056;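 active = compounds whose plate-normalised and pattern-corrected inhibition of the luciferase reporter signal at the single screening dose is 50% or more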
* marks the source's active call; other numbers are inactive results; ? = inconclusive; . = no result given.

SMILES | LMP1 NFkB inh | LGR2 antag | TWEAK-Fn14 inh | EWS-Fli block | TROY signal inh
COc1ccc(C2c3ccc4ccccc4c3Oc3ncn(CCCN(C)C)c(=N)c32)cc1 (stereo not given) | -35 | -3 | -189 | 63* | -43
CCCC1Cc2c(sc3nc(SC)nc(N)c23)CO1 (stereo not given) | 6 | . | 68* | . | -24
O=C1/C(=C/c2cccc(Br)c2)SC(=S)N1CCC(=O)N(CCO)c1ccccc1 | -2 | ? | 86* | 7 | 35
CCc1cnc(N2[C@H](C#N)[C@H](c3ccc(C#Cc4ccccc4F)cc3)[C@@H]2CO)s1 | . | -7 | . | -22 | .
CCN(CC(=O)Nc1ccc(NC(C)=O)cc1)C(=O)c1ccc(COc2ccccc2)o1 | 7 | 7 | -1 | 1 | 21
CN1CCN(C(=O)/C(=C/c2cccc([N+](=O)[O-])c2)NC(=O)c2ccccc2)CC1 | 2 | -13 | 55* | 2 | 21
COc1ccc(-n2cnc3scc(-c4ccccc4)c3c2=O)cc1 | -10 | -7 | -4 | -6 | 10
CC(=O)Oc1ccc2c(=O)c(-c3nc4ccccc4s3)coc2c1 | 8 | 17 | 83* | -15 | 53*
COc1ccc(-c2cc(NC=O)c3ncc(-c4cccc(C(F)(F)F)c4)n3c2)c(OC)c1 | . | 5 | 23 | 32 | 4
CCCc1nnc(NC(=O)CCC(=O)N2CCN(S(=O)(=O)c3ccc(F)cc3)CC2)s1 | -11 | -11 | 5 | 0 | -11
COc1ccc2cc(C(N)=O)c(=Nc3ccccc3)oc2c1 | 10 | -63 | 72* | -33 | 14
C(=NN1CCCCCC1)c1ccc2ccccc2n1 | 84* | 98* | 104* | 88* | 87*
COC(=O)COc1ccc(S(=O)(=O)Nc2ccc3c(c2)OCCO3)cc1C | 10 | 9 | 56* | -4 | 56*
COc1ccccc1CNc1nc(NCc2ccccc2OC)c2sccc2n1 | . | 31 | 42 | 3 | 57*
CC(=O)c1cnn(-c2ccccc2)c1C | 0 | 0 | -13 | -20 | -6
COc1ccccc1-c1cnc2c(c1)C(=O)N([C@@H](C)CO)C[C@@H](C)[C@H](CN(C)Cc1ccc(C(=O)O)cc1)O2 | . | -12 | . | -24 | .
COc1ccc(NC(=O)Nc2ccc3c(c2)C(=O)N([C@H](C)CO)C[C@H](C)[C@@H](CN(C)S(=O)(=O)c2ccccc2)OCCCC[C@H](C)O3)cc1 | . | 0 | . | 18 | .
O=C(Cc1n[nH]c(=O)c2ccccc12)OCC(=O)c1ccccc1Cl | -8 | 5 | 9 | -14 | 21
COc1ccc(N(CC(=O)NCC(C)C)S(=O)(=O)c2ccccc2)cc1 | -4 | -9 | 2 | 3 | -3
FC(F)(F)c1cnc(NNC(=S)Nc2ccccc2Cl)c(Cl)c1 | -1 | 36 | 51* | . | 59*
CCC(=O)Nc1c(S(=O)(=O)c2ccc(C)cc2)c2nc3ccccc3nc2n1C(C)c1ccccc1 (stereo not given) | 6 | 15 | 35 | 10 | 34
CCC(=O)Nc1ccc2c(c1)OC[C@@H](C)N(C(=O)c1ccc(F)cc1)C[C@@H](C)[C@@H](OC)CN(C)C2=O | . | 19 | . | 6 | .
CCOc1ccc2nc(N3CCC(C(=O)N4CCN(c5ccccn5)CC4)CC3)sc2c1 | 18 | . | 51* | . | 25
C#CCOCCOCCOCCNc1nc(N2CCN(C(=O)CCCCCCCCCCNC(=O)Cn3cc(CCCCCN)nn3)CC2)nc(N2CCN(C(=O)CCCCCCCCCCNC(=O)[C@@H]([C@H](C)O)n3cc(C)nn3)CC2)n1 | 2 | . | -4 | . | 1
Cc1ccc(-n2cc(CNCC3CC(=O)N(C4CC4)C3)c(-c3cccc(C)c3)n2)cc1 (stereo not given) | 3 | 0 | -5 | -12 | 52*
SMILES | LMP1 NFkB inh | LGR2 antag | TWEAK-Fn14 inh | EWS-Fli block | TROY signal inh
CN1C(=O)c2cc(NC(=O)c3cccc(Cl)c3)ccc2OC[C@H]2O[C@@H](CC(=O)NC3CCCCC3)CC[C@H]21 | . | -5 | . | 17 | .
Cc1cc(C(=O)COC(=O)c2cccnc2Cl)c(C)n1C | 40 | ? | 76* | 48 | 4
Cc1ccc(C2Nc3ccc4ccccc4c3C3=C2C(=O)CC(C)(C)C3)o1 (stereo not given) | -6 | -33 | 15 | -10 | -68
CCOC(=O)c1c(NC(=O)/C=C\C(=O)O)sc(C)c1-c1ccccc1 | -4 | 1 | 16 | 17 | 12
Cc1ccc(/C=C/c2nc3ccccc3c(=O)[nH]2)cc1 | 45* | 84* | 75* | 70* | 52*
C[C@H]1CN([C@@H](C)CO)C(=O)CCCn2nncc2CO[C@@H]1CN(C)S(=O)(=O)c1ccc(C#N)cc1 | . | -14 | . | -1 | .
C[C@H]1CN([C@@H](C)CO)C(=O)Cc2cc(NC(=O)C3CC3)ccc2O[C@@H]1CN(C)CC1CC1 | . | -23 | . | -4 | .
O=C1CNC[C@@H]2[C@@H](c3ccc(C#Cc4cccnc4)cc3)[C@@H](CO)N12 | . | 24 | . | -22 | .
CCOC(=O)C1CCCN(c2ncnc3c2cnn3-c2ccc(Cl)cc2)C1 (stereo not given) | 13 | -35 | 63* | . | 43
O=C(CN1C(=O)c2ccccc2S1(=O)=O)c1ccccc1F | 45* | 73* | 93* | . | 78*
Cc1ccccc1Cn1c(=N)n(CC(O)c2ccco2)c2ccccc21 (stereo not given) | 6 | . | 0 | . | -4
C[C@H](NC(=O)[C@@H]1[C@@H](CO)[C@@H]2Cn3c(ccc(-c4cccnc4)c3=O)[C@@H]2N1C)c1ccccc1 | . | 1 | . | 10 | .
Cn1c(=O)[nH]c(=O)c2c1nc(Br)n2Cc1cccc(Br)c1 | 15 | -5 | 14 | 56* | 19
COc1ccc(Nc2oc(COc3cccc(C)c3)nc2C#N)cc1 | -1 | . | 68* | . | -64
O=C(CSc1ccc(-c2nc3ccccc3[nH]2)cn1)Nc1ccc(S(=O)(=O)N2CCCC2)cc1 | -33 | -29 | 52* | . | 18
COc1cccc(N2CCN(C(C)C(=O)NC34CC5CC(CC(C5)C3)C4)CC2)c1 (stereo not given) | -1 | 5 | 90* | 18 | 4
COCC(=O)N1CC2(CN(Cc3ccc(OC)cc3)C2)c2c([nH]c3cc(OC)ccc23)[C@H]1CO | . | -11 | . | 0 | .
NCCc1c(-c2ccccc2)n(-c2ccccc2)c2ccccc12 | -12 | 58* | -22 | 13 | -14
O=C(N/N=C/c1ccccc1)c1[nH]c2ccc(Br)cc2c1-c1ccccc1 | 13 | -11 | 42 | 76* | 14
O=C(Nc1nc(-c2ccc(Oc3ccccc3)cc2)cs1)C1=COCCO1 | 9 | 8 | 62* | . | 33
CO[C@@H]1CN(C)C(=O)c2ccc(NC(C)=O)cc2OC[C@H](C)N(CC2CC2)C[C@H]1C | . | 4 | . | -1 | .
COc1ccc(OC)c(CNc2ccc3c(c2)CCC3)c1 | 1 | -36 | 61* | -6 | 51*

Source: PubChem (several laboratories)
